We go through 18 compounds from PubChem BioAssay (NCATS).

Each structure is given as a SMILES string. Results filed as inconclusive are left out. Active and inactive are the calls of the source. Calls follow the shape of the dose curve; as a rule, active = well fitted activation curve with a large enough effect; inconclusive = small, poorly fitted or top-dose-only effect, or effect the other way; inactive = flat fitted curve, though single readings scatter.

A short description of this assay: Cellular Toxicity (caspase-3) NIH 3T3 (AID 666).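 Also: caspase signal read after 16 h compound exposure.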 Particulars: NIH 3T3 caspase-3 activation, apoptosis/toxicity, 0% DMSO, 100% is 100 µM tamoxifen; series mostly up to 92.2 µM. From the text: NIH Chemical Genomics Center [NCGC]
NIH Molecular Libraries Screening Centers Network [MLSCN]
National Institutes of Environmental Health Sciences [NIEHS]
National Toxicology Program [NTP]
We have developed a 1536-well cell-based assay for quantitative high throughput screening (qHTS) against a number of cell lines to determine in vitro caspase 3/7 of small molecules. This particular assay uses the NIH 3T3 cell line which is derived from mouse fibroblasts.
NCGC Assay Protocol Summary:
The Caspase-Glo 3/7 assay (Promega) is a homogeneous method to measure caspase-3 and caspase-7 activities in cultured cells. The quantitation of caspase 3/7 activity is based on the cleavage of a peptide-aminoluciferin substrate. After caspase cleaves the substrate the free aminoluciferin is liberated and serves as the substrate of luciferase, which generates the light. The luminescent signal is proportional to amount of caspase 3/7 activity present.
Using the Caspase-Glo 3/7 assay, the amount of caspase 3/7 activity was measured in the NIH 3T3 cell line with complete culture medium following compound treatment for 16 hours. The assay was performed in opaque white 1536-well plates. In the screen, tamoxifen and doxorubicin were used as positive controls. Library compounds were measured for their ability to cause the activation of caspase 3/7 in the cell line, as reflected by an increase in luminescence signal, in a concentration-dependent manner. Data were normalized to the controls for basal activity (DMSO only) and 100% stimulation (100 uM tamoxifen). AC50 values were determined from concentration-response data modeled with the standard Hill equation.
qHTS protocol for caspase 3/7 assay in NIH 3T3 cells
[Step] [Parameter] [Value] [Description]
1. Reagent; 5 uL; 1000 NIH 3T3 cells/well
2. Time; 5 hr; 37 °C incubation
4. Controls; 23 nL; Tamoxifen 0.23 uM to 100 uM & Doxorubicin 7.0 pM to 100 uM
5. Time; 16 hr; 37 °C incubation
6. Reagent; 5 uL; Caspase-Glo 3/7 reagent
7. Time; 20 min; Room Temperature
8. Detection; Luminescence; Viewlux plate reader
Keywords: caspase 3/7, apoptosis, NIH 3T3 cell line, luminescence, NTPHTS, NTPHTS_NCGC, NIEHS, EPA, DSSTox, MLSMR, MLSCN, NIH Roadmap, qHTS, NCGC
For the compound `COc1cc(OC)c(OC)cc1C=O`, the result was inactive.

In the case of `O=C(O)CCCc1ccc(N(CCCl)CCCl)cc1`, the compound was classed as inactive. Next, `COP(=S)(OC)Oc1ccc(SC)c(C)c1`: “inactive”; `Nc1ccccc1`: “inactive”; `Oc1ccc(Cl)cc1`: “inactive”.

On to `CC(C)c1cccc(C(C)C)c1O`, for which the compound was called inactive. Next, `CCOC(=O)CC(SP(=S)(OC)OC)C(=O)OCC` (stereo not drawn): “inactive”. The value for `Clc1ccc(C(c2ccc(Cl)cc2)C(Cl)(Cl)Cl)cc1` was “inactive”.

As to `Nc1ccccc1C(=O)O`, the call was inactive.

For `C[C@]1(O)CC[C@H]2[C@@H]3CCC4=CC(=O)CC[C@]4(C)[C@@]3(F)[C@@H](O)C[C@@]21C`, the compound was called inactive.

Take `CCCC(C)(COC(N)=O)COC(N)=O`: the compound was classed as inactive.

Consider `CN1C[C@H](C(=O)N[C@]2(C)O[C@@]3(O)[C@@H]4CCCN4C(=O)[C@H](Cc4ccccc4)N3C2=O)C=C2c3cccc4[nH]cc(c34)C[C@H]21`, for which the call was inactive.

Take `CC(C)NC(C)C`: the call was inactive. The value for `O=P1(N(CCCl)CCCl)NCCCO1` (stereo not drawn) was “inactive”; that for `C[C@]12CCC(=O)C=C1CC[C@@H]1[C@@H]2CC[C@]2(C)C(=O)CC[C@@H]12` was “inactive”; that for `COC(=O)C(c1ccccc1)C1CCCCN1` (stereo not drawn) was “inactive”. Next, `C[C@]12CCC(=O)C=C1CC[C@@H]1[C@@H]2CC[C@@]2(C)[C@H]1CC[C@]2(C)O`: “inactive”; `CCC(C)(C)c1ccc(O)cc1`: “inactive”.
